Source: PubChem BioAssay AID1159580 (chemical genetic matrix, 2015)
Values joined by “and” are separate entries in the source; they are usually repeats but may differ in a detail not shown here. Equal values may be shown once. The campaign covered roughly 5,500 compounds. About 2,000 (36%) were called active. Inconclusive results (about 18%) are left out. Cut-off read from the data, not from the text of the source: active = normalized growth mostly below about 0.91 (no sharp cut-off); inconclusive = no clear call, values can overlap the other calls; inactive = mostly above about 0.92. This is one part of the list.

Experiment: chemical genetic growth profiling, strain panel (AID 1159580);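 note: tested at 20 µM; growth read once vehicle control cultures reached saturation at 30 °C; 1 = growth at the plate median or of vehicle wells; lower values mean less growth of the strain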
Conditions: growth OD

Measured: normalized growth

C/C=C(/C)C(=O)O[C@H]1CC[C@@]2(C)[C@@H]3CC[C@H]4[C@]5(O)C[C@H](O)[C@@]6(O)[C@@H](CN7C[C@@H](C)CC[C@H]7[C@@]6(C)O)[C@]5(O)C[C@@]42O[C@]13O
inactive: S. cerevisiae deletion strains, locus YBR021W, strain FUR4, hits give low values 1 | S. cerevisiae deletion strains, locus YBR229C, strain ROT2, hits give low values 1.01 | S. cerevisiae deletion strains, locus YCL029C, strain bik1, hits give low values 0.988 | S. cerevisiae deletion strains, locus YDL035C, strain GPR1, hits give low values 0.991 | S. cerevisiae deletion strains, locus YDL074C, strain BRE1, hits give low values 0.981 | S. cerevisiae deletion strains, locus YDL101C, strain DUN1, hits give low values 1.02 | S. cerevisiae deletion strains, locus YDL185W, strain tfp1, hits give low values 0.966 | S. cerevisiae deletion strains, locus YDL192W, strain arf1, hits give low values 0.966 | S. cerevisiae deletion strains, locus YDR101C, strain arx1, hits give low values 0.981 | S. cerevisiae deletion strains, locus YDR162C, strain NBP2, hits give low values 1.05 | S. cerevisiae deletion strains, locus YDR318W, strain mcm21, hits give low values 0.987 | S. cerevisiae deletion strains, locus YDR388W, hits give low values 0.98 | S. cerevisiae deletion strains, locus YDR502C, strain sam2, hits give low values 0.988 | S. cerevisiae deletion strains, locus YEL061C, strain CIN8, hits give low values 1 | S. cerevisiae deletion strains, locus YER110C, hits give low values 0.964 | S. cerevisiae deletion strains, locus YER155C, strain BEM2, hits give low values 1 | S. cerevisiae deletion strains, locus YER167W, strain BCK2, hits give low values 0.995 | S. cerevisiae deletion strains, locus YGL078C, strain dbp3, hits give low values 0.993 | S. cerevisiae deletion strains, locus YGL086W, strain mad1, hits give low values 0.975 | S. cerevisiae deletion strains, locus YGL248W, strain PDE1, hits give low values 1.03 | S. cerevisiae deletion strains, locus YGR078C, strain PAC10, hits give low values 1.05 | S. cerevisiae deletion strains, locus YGR135W, strain pre9, hits give low values 0.993 | S. cerevisiae deletion strains, locus YGR252W, strain gcn5, hits give low values 1.11 | S. cerevisiae deletion strains, locus YHR030C, strain SLT2, hits give low values 0.988 and 0.996 | S. cerevisiae deletion strains, locus YHR079C, strain IRE1 (second series), hits give low values 0.969 | S. cerevisiae deletion strains, locus YHR079C, strain IRE1, hits give low values 0.969 | S. cerevisiae deletion strains, locus YHR094C, strain hxt1, hits give low values 0.981 | S. cerevisiae deletion strains, locus YHR129C, strain ARP1, hits give low values 0.996 | S. cerevisiae deletion strains, locus YHR200W, strain rpn10, hits give low values 0.964 | S. cerevisiae deletion strains, locus YIL066C, strain RNR3, hits give low values 1.01 | S. cerevisiae deletion strains, locus YIL073C, strain SPO22, hits give low values 0.949 | S. cerevisiae deletion strains, locus YIL125W, strain kgd1, hits give low values 1 | S. cerevisiae deletion strains, locus YIR030C, strain dcg1, hits give low values 0.977 | S. cerevisiae deletion strains, locus YJL095W, strain BCK1, hits give low values 1.05 and 0.999 | S. cerevisiae deletion strains, locus YJL134W, strain LCB3, hits give low values 0.996 | S. cerevisiae deletion strains, locus YJL168C, strain set2, hits give low values 0.982 | S. cerevisiae deletion strains, locus YJL187C, strain SWE1 (second series), hits give low values 1.07 | S. cerevisiae deletion strains, locus YJR043C, strain POL32, hits give low values 1.02 | S. cerevisiae deletion strains, locus YJR066W, strain TOR1, hits give low values 0.928 | S. cerevisiae deletion strains, locus YKL009W, strain mrt4, hits give low values 0.948 | S. cerevisiae deletion strains, locus YKL068W, hits give low values 0.987 | S. cerevisiae deletion strains, locus YKL085W, strain MDH1 (second series), hits give low values 0.979 | S. cerevisiae deletion strains, locus YKL085W, strain MDH1, hits give low values 0.979 | S. cerevisiae deletion strains, locus YKR001C, strain vps1, hits give low values 0.965 | S. cerevisiae deletion strains, locus YLR039C, strain RIC1, hits give low values 0.908 | S. cerevisiae deletion strains, locus YLR058C, strain SHM2, hits give low values 1.01 | S. cerevisiae deletion strains, locus YLR102C, strain apc9, hits give low values 0.975 | S. cerevisiae deletion strains, locus YLR113W, strain HOG1, hits give low values 0.995 | S. cerevisiae deletion strains, locus YLR262C, strain YPT6, hits give low values 0.934 | S. cerevisiae deletion strains, locus YLR268W, strain sec22, hits give low values 0.97 | S. cerevisiae deletion strains, locus YLR330W, strain CHS5, hits give low values 0.986 | S. cerevisiae deletion strains, locus YLR342W, strain FKS1 (second series), hits give low values 1.05 | S. cerevisiae deletion strains, locus YLR371W, strain rom2, hits give low values 0.982 | S. cerevisiae deletion strains, locus YLR418C, strain cdc73, hits give low values 0.988 | S. cerevisiae deletion strains, locus YML016C, strain PPZ1, hits give low values 1 | S. cerevisiae deletion strains, locus YML032C, strain rad52, hits give low values 1 | S. cerevisiae deletion strains, locus YML124C, strain tub3, hits give low values 0.984 | S. cerevisiae deletion strains, locus YMR078C, strain ctf18, hits give low values 0.958 | S. cerevisiae deletion strains, locus YMR223W, strain ubp8, hits give low values 1 | S. cerevisiae deletion strains, locus YMR263W, strain SAP30, hits give low values 1.01 | S. cerevisiae deletion strains, locus YMR307W, strain GAS1, hits give low values 1.15 | S. cerevisiae deletion strains, locus YNL067W, strain RPL9B, hits give low values 1.03 | S. cerevisiae deletion strains, locus YNL183C, strain NPR1, hits give low values 0.974 | S. cerevisiae deletion strains, locus YNL233W, strain BNI4, hits give low values 1.03 | S. cerevisiae deletion strains, locus YNL250W, strain rad50, hits give low values 0.962 | S. cerevisiae deletion strains, locus YNL271C, strain bni1, hits give low values 0.994 | S. cerevisiae deletion strains, locus YNL298W, strain CLA4, hits give low values 0.993 | S. cerevisiae deletion strains, locus YNL307C, strain MCK1, hits give low values 0.995 | S. cerevisiae deletion strains, locus YNR052C, strain pop2, hits give low values 1.01 | S. cerevisiae deletion strains, locus YOL012C, strain htz1 0.767 | S. cerevisiae deletion strains, locus YOL147C, strain pex11, hits give low values 0.991 | S. cerevisiae deletion strains, locus YOR061W, strain CKA2, hits give low values 1 | S. cerevisiae deletion strains, locus YOR069W, strain VPS5, hits give low values 0.997 | S. cerevisiae deletion strains, locus YOR136W, strain idh2, hits give low values 0.981 | S. cerevisiae deletion strains, locus YOR144C, strain elg1, hits give low values 1.01 | S. cerevisiae deletion strains, locus YOR184W, strain ser1, hits give low values 0.993 | S. cerevisiae deletion strains, locus YOR231W, strain MKK1, hits give low values 1.01 | S. cerevisiae deletion strains, locus YOR316C, strain cot1, hits give low values 0.98 | S. cerevisiae deletion strains, locus YPL256C, strain CLN2, hits give low values 0.983 | S. cerevisiae deletion strains, locus YPR119W, strain clb2, hits give low values 0.963 | S. cerevisiae deletion strains, locus YPR141C, strain kar3, hits give low values 0.981 | S. cerevisiae deletion strains, locus YPR163C, strain tif3, hits give low values 0.977 | S. cerevisiae deletion strains, locus YPR167C, strain met16, hits give low values 0.957 | S. cerevisiae deletion strains, strain wtn01, hits give low values 0.977 | S. cerevisiae strains, strain wild type, hits give low values 1.01
